In the library only some 7.3% were active in any assay of this set; here they are far more common.
Tau fluor counter – counter-screen for tau fibril formation inhibitors | tau K18 P301L Alexa594 fluorescence, heparin fibrillization | Potency, µM (titrated, usually from 57.7 µM), for the others: top-dose activity change, negative = decrease | 280,000 tested, 0.93% active; also: nearly all actives have a fitted effect of over 55% in size
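Human tau K18 P301L (15 uM unlabeled, 0.24 uM Alexa 594-labeled) in 100 mM sodium acetate pH 7 with 20 uM heparin, 6 hr at 37 C. ThT 30 uM added, 1 hr ambient; Alexa 594 FP and total fluorescence read at 555/632 nm.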
VP16 counter – counter-screen for ROR gamma inhibitors: Gal4-VP16 reporter | Drosophila S2 Gal4-VP16 UAS-luciferase, luminescence, 20 h | Potency, µM (series often up to 53.6 µM), for inactives: top-dose activity, negative = inhibition, most hits filed as inhibitors | 310,000 tested, 3.5% active;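 also: Gal4-VP16 expression switched on by copper sulfate through the metallothionein promoter; nearly all actives have a fitted effect of over 50% in size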
Tau fibril FP – tau fibrillization inhibition (FP). P10636. K18 P301L tau heparin fibrillization, Alexa594 FP, 6 h. Potency, µM (highest dose often 57.7 µM), inactives show top-dose activity, negative = inhibition, actives largely listed as inhibitors. 280,000 tested, 0.39% active. AID 1468; also: nearly all actives have a fitted effect of over 55% in size
Target sequence (P10636 561-689 P618L limits assumed): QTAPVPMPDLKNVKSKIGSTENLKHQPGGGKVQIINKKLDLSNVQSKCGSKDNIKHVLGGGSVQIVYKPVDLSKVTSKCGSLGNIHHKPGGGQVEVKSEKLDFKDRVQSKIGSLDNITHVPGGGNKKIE
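Human tau K18 […] P301L fragment, 15 uM unlabeled plus 0.24 uM Alexa 594-labeled tau (final), with compound and 20 uM heparin in 100 mM sodium acetate pH 7; 6 hr at 37 C, then Alexa 594 FP read.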
Tau fibril ThT – blocks human tau fibril formation measured by thioflavin T. recombinant tau K18 P301L, heparin-induced fibrillization, ThT fluorescence. Potency, µM (titrated, usually from 57.4 µM), inactives show top-dose activity, negative = inhibition, most hits filed as inhibitors. 270,000 tested, 2.1% active; also: nearly all actives have a fitted effect of over 55% in size
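Using a mix of unlabeled (15 uM) and Alexa 594-labeled (0.24 uM) tau K18 P301L, heparin-triggered fibrillization over 6 hr at 37 C was scored by ThT fluorescence.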
RORg inh – inhibitors of mouse ROR gamma transcriptional activity; Drosophila S2 Gal4-RORgamma UAS-luciferase reporter, 20 h; 310,000 tested, 5.4% active; Potency, µM (series often up to 53.6 µM), for inactives: top-dose activity change, negative = inhibition, most hits filed as inhibitors; also: nearly all actives have a fitted effect of over 60% in size
Target sequence (P51450 whole entry, looked up, the tested form may be a part): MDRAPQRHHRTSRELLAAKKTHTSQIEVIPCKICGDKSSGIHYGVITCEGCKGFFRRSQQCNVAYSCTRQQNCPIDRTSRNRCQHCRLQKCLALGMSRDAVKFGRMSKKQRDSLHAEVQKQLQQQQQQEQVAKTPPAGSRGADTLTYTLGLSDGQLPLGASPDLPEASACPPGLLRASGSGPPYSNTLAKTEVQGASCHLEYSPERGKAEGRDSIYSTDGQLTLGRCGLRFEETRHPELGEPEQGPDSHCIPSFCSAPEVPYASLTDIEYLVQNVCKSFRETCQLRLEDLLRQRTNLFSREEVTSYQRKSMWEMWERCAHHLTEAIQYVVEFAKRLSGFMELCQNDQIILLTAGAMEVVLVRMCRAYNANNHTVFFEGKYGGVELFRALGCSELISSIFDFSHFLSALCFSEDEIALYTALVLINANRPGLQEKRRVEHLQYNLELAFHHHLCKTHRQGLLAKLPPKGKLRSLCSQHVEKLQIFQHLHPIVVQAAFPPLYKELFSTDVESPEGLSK
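ROR gamma transcriptional activity was tracked as Gal4-UAS luciferase output in stably transfected Drosophila Schneider cells, with compound added 1 hr before 700 uM copper sulfate induction and a 20 hr ambient-temperature incubation.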
Starred values were filed as active, the others as inactive; [ ] = another dose, or the depositor's remark. Calls follow the shape of the dose curve; as a rule, active = well fitted curve in the direction sought with a large enough effect; inconclusive = small, poorly fitted or top-dose-only effect, or another doubt; inactive = no such curve, though single readings can be large; an effect the other way counts as inactive or inconclusive. % is scaled to controls: 0 for no effect and ±100 for the full control effect; potency is read from the fitted curve at half-maximal effect.

Results for COc1cc(Cl)c(S(=O)(=O)N2CCCC2)cc1Cl ?
Tau fluor counter: 1.7%; VP16 counter: -3.5%; Tau fibril FP: -5.5%; Tau fibril ThT: 5.1%; RORg inh: 17.5%

How did CC(=O)NC(c1ccc2ccccc2c1)c1ccc2cccnc2c1O (configuration not stated) do in these assays?
VP16 counter: 1.58µM*; RORg inh: 5.01µM*

Results for Cc1sc2nc(COC(=O)c3c(F)cccc3F)[nH]c(=O)c2c1C ?
Tau fluor counter: 5.3%; VP16 counter: 23.5%; Tau fibril FP: 2.3%; Tau fibril ThT: 2.8%; RORg inh: 12.6µM*

How did CCc1ccccc1NC(=S)NNC(=O)c1ccccc1Cl do in these assays?
Tau fluor counter: -4.4%; VP16 counter: -16.0%; Tau fibril FP: 2.8%; Tau fibril ThT: -6.2%; RORg inh: inconclusive

What do the screens show for `Nc1ccc(S(=O)(=O)Nc2nccc(/C=C/c3cccc(Br)c3)n2)cc1`?
VP16 counter: 20.4%; RORg inh: -20.0%

What do the screens show for `COc1ccccc1-c1nnc(NC(=O)Cc2ccccc2)o1`?
VP16 counter: 3.16µM*; RORg inh: 2µM*

What do the screens show for `Cc1ccc(NC(=O)Cn2nnc(-c3nc(-c4ccc(Cl)cc4)no3)c2N)cc1C`?
Tau fluor counter: -6.0%; Tau fibril FP: -17.3%; Tau fibril ThT: 4.7%

What do the screens show for `CC1CC(C)(C)NC(=S)N1CCC(=O)N1CCc2ccccc21` (configuration not stated)?
Tau fluor counter: -5.6%; VP16 counter: inconclusive; Tau fibril FP: 1.2%; Tau fibril ThT: -8.6%; RORg inh: 6.31µM*

Results for CC(=O)N[C@@H](C=O)[C@@H](O)[C@H](O)[C@H](O)CO ?
Tau fluor counter: -2.9%; VP16 counter: 4.8%; Tau fibril FP: 2.5%; Tau fibril ThT: -2.3%; RORg inh: -8.6%

Results for COc1ccc(-c2nc3ccc(NS(=O)(=O)c4ccc(C)cc4)cc3o2)cc1 ?
Tau fluor counter: 15.8µM*[quencher]; Tau fibril FP: -13.5%; Tau fibril ThT: 6.3%

How did NC(=S)Nc1nc2ccccc2s1 do in these assays?
Tau fluor counter: -18.6%; VP16 counter: 3.55µM*; Tau fibril FP: inconclusive; Tau fibril ThT: -11.4%; RORg inh: inconclusive

How did COc1ccc(-c2n[nH]c(=S)n2-c2ccc(C)cc2)cc1 do in these assays?
Tau fluor counter: 20.3%; VP16 counter: 10µM*; Tau fibril FP: 8.5%; Tau fibril ThT: 7.7%; RORg inh: 0.891µM*

How did CCOCCCNC(=O)C1CCN(c2nn3cc(-c4ccc(F)cc4)nc3s2)CC1 do in these assays?
Tau fluor counter: -6.4%; Tau fibril FP: 5.1%; Tau fibril ThT: inconclusive

How did CSc1nc2sc3c(c2c(=O)n1-c1ccccc1C)CCCC3 do in these assays?
Tau fluor counter: -8.2%; Tau fibril FP: -9.4%; Tau fibril ThT: inconclusive

How did CC1=C(C(=O)Nc2cccnc2)C(c2cccc(F)c2)n2nc(SCc3ccccc3)nc2N1 (configuration not stated) do in these assays?
Tau fluor counter: -13.2%; Tau fibril FP: -10.5%; Tau fibril ThT: -7.9%

What do the screens show for `CN1CCN(S(=O)(=O)c2ccc(NC(=O)Nc3cccc(Cl)c3)cc2)CC1`?
Tau fluor counter: inconclusive; VP16 counter: -1.2%; Tau fibril FP: 17.8µM*; Tau fibril ThT: inconclusive; RORg inh: inconclusive

How did COc1ccc(/C=C/C(=O)Nc2ccc3nc4c(c(Nc5ccccc5OC)c3c2)CCCC4)cc1 do in these assays?
Tau fluor counter: inconclusive; Tau fibril FP: inconclusive; Tau fibril ThT: 10µM*

What do the screens show for `COc1ccc(/C=N/Nc2nccnc2Cl)c(OC)c1`?
Tau fluor counter: -5.8%; VP16 counter: inconclusive; Tau fibril FP: -2.8%; Tau fibril ThT: inconclusive; RORg inh: inconclusive

What do the screens show for `CCN(CC)CCNCc1ccc(-c2ccc(Cl)cc2)o1`?
Tau fluor counter: 4.0%; VP16 counter: 0.3%; Tau fibril FP: 7.6%; Tau fibril ThT: -3.6%; RORg inh: 7.94µM*

What do the screens show for `CCOc1ccc(NC(=O)CN(C)S(=O)(=O)c2ccc3[nH]c4c(c3c2)CCCC4)cc1`?
Tau fluor counter: 14.1µM*[quencher]; Tau fibril FP: 3.8%; Tau fibril ThT: -16.3%

Results for COC(=O)C1=C(C)NC(=S)NC1c1sccc1C (configuration not stated) ?
Tau fluor counter: 8.8%; VP16 counter: -9.6%; Tau fibril FP: inconclusive; Tau fibril ThT: 4.8%; RORg inh: 15.8µM*

What do the screens show for `Cc1ccc2cccc(NC(=S)NC(=O)c3c(Br)cnn3C)c2n1`?
Tau fluor counter: -20.6%; VP16 counter: inconclusive; Tau fibril FP: -2.2%; Tau fibril ThT: inconclusive; RORg inh: 3.98µM*

Results for Cc1[nH]c2ccccc2c1C(=O)CSC(=S)N1CCCCC1 ?
Tau fluor counter: 22.4µM*[quencher]; VP16 counter: -1.8%; Tau fibril FP: 39.8µM*; Tau fibril ThT: inconclusive; RORg inh: inconclusive

How did CCOC(=O)c1cnc2cc3c(cn2c1=O)CCCC3 do in these assays?
Tau fluor counter: -4.3%; VP16 counter: -11.5%; Tau fibril FP: 6.4%; Tau fibril ThT: -0.4%; RORg inh: -8.1%

How did Cc1cc(OCc2nnc(SCC(=O)O)n2-c2ccccc2)ccc1Cl do in these assays?
VP16 counter: 5.3%; RORg inh: 3.3%

Results for COc1cccc(CNC(=O)CCl)c1 ?
Tau fluor counter: 1.5%; VP16 counter: -10.5%; Tau fibril FP: 6.5%; Tau fibril ThT: 4.6%; RORg inh: -17.9%

Results for COCCCN(C(=S)NC(=O)c1ccc(Br)cc1)c1c(N)n(Cc2ccccc2)c(=O)[nH]c1=O ?
Tau fluor counter: -1.4%; VP16 counter: 2.7%; Tau fibril FP: -1.4%; Tau fibril ThT: -11.6%; RORg inh: 10µM*

Results for O=C(COC(=O)Cn1cnc2ccccc21)Nc1cc(S(=O)(=O)N2CCOCC2)ccc1Cl ?
Tau fluor counter: -7.9%; VP16 counter: 0.0%; Tau fibril FP: -3.1%; Tau fibril ThT: -4.1%; RORg inh: 53.6%

How did CCCCCCCCCCCCC/C=C/[C@@H](O)[C@H](COP(=O)([O-])OCC[N+](C)(C)C)NC(=O)CCCCCCCCCCCCCCCCC do in these assays?
Tau fluor counter: -13.0%; VP16 counter: 2.7%; Tau fibril FP: 6.3%; Tau fibril ThT: -10.8%; RORg inh: 12.1%

What do the screens show for `O=C(NC(=S)N1CCN(c2ccccn2)CC1)c1ccccc1`?
Tau fluor counter: 6.3%; VP16 counter: 4.47µM*; Tau fibril FP: 1.3%; Tau fibril ThT: 1.5%; RORg inh: 2.24µM*

What do the screens show for `CC(C)(C)CN1CCC(n2nccc2NC(=O)c2ccccc2Cl)CC1`?
VP16 counter: 3.6%; RORg inh: -27.8%

How did CC1CCN(CCNC(=O)c2ccc3c(=O)n(Cc4ccc(Cl)cc4)c(=S)[nH]c3c2)CC1 do in these assays?
VP16 counter: inconclusive; RORg inh: 11.2µM*

What do the screens show for `CC=CC1=C(C(=O)O)N2C(=O)[C@H](NC(=O)[C@H](N)c3ccc(O)cc3)[C@@H]2SC1`?
Tau fluor counter: -22.9%; VP16 counter: 5.1%; Tau fibril FP: inconclusive; Tau fibril ThT: 22.4µM*; RORg inh: 14.7%

What do the screens show for `Cc1ccc(/C=C2/SC(=S)N(CCCC(=O)Nc3ccc(O)cc3)C2=O)cc1`?
Tau fluor counter: inconclusive; VP16 counter: inconclusive; Tau fibril FP: 4.4%; Tau fibril ThT: inconclusive; RORg inh: 0.398µM*

Assay outcomes: PubChem, National Center for Advancing Translational Sciences (NCATS)
